Experimental findings from the OligoGym collection are described below.
Note: reference of the scale not given here.

The target of one test is ACYP1. The test can be described thus: pooled miR-30 sensor sort-seq; sequence = guide strand. The following applies: shRNA.
With TCTTGTTTCAAGCCATTCCTGC, the sensor-assay potency score (higher = more potent) is -0.475.
On the same count and under the same terms, the value for TAATATTAACACACAATAGTTC was -0.41.
On the same count and under the same terms, the value for TTCCTGCATATGACGCACCTTG was -0.872; that for TCCAACTTCAAGATGACTTTTT was -1.37; that for TAACTTATTGACTAATGCTAAT was -1.36.
Sequence AAAAATTTCATAATCCACTGAT yielded a sensor-assay potency score (higher = more potent) of 0.598.
Same read-out and setting: the value for TTTGCTTTGTCGATGTGTGATT was -0.219; that for TCGATGTGTGATTTAGGACTTC was -0.511.
As to TAGGACTTCCTCTTGTTTCAAG, the sensor-assay potency score (higher = more potent) was -0.653.
With TTAGATTTGTGTACAGTGGTAA, the sensor-assay potency score (higher = more potent) worked out at 0.61.
With TGTCCTTGCACTGTGCCCCGGT, the sensor-assay potency score (higher = more potent) was determined as 0.12.
The same measure, in the same setting: the value for TTCATTGTTGAAGTTTGCTTTG was -0.707; that for TTTCATTGTTGAAGTTTGCTTT was 0.5; that for TGTGTGATTTAGGACTTCCTCT was -0.445.
For the sequence TTGTGTACAGTGGTAATCCTTC, the sensor-assay potency score (higher = more potent) is -0.227.

A further test deals with ACYP2. The test is described as above. The following applies: shRNA.
In turn, TTTTCCTAGCTTCATCTTCTGT showed a sensor-assay potency score (higher = more potent) of -0.817.
In the case of ATCTTCTGTATACATTCTGAAG, the sensor-assay potency score (higher = more potent) was -1.49.
On the same count and under the same terms, the figure for TTGCTTGTTGAAAACATAGTTG is -0.594.
Turning to TTCATTAGAAAAGTTTGTGCGG, the sensor-assay potency score (higher = more potent) came to 0.328.
TATTCTAGTATACATAGTCTTA registered a sensor-assay potency score (higher = more potent) of -0.674.
On the same count and under the same terms, the value for TCTGTATACATTCTGAAGCAAA was -1.22.
On the same count and under the same terms, the value for TTTTCATTAGAAAAGTTTGTGC was -0.116; that for TTAGTAGCACGTACAGTCGCTT was -0.537.
In turn, TTGCTGGTATTCTTCACCCAGC gave a sensor-assay potency score (higher = more potent) of -1.24.
Sequence TTGAGTAAAATTATTTCAGTGT had a sensor-assay potency score (higher = more potent) of 0.361.
TTTAGTAGCACGTACAGTCGCT: the sensor-assay potency score (higher = more potent) turned out to be 0.0895.
In turn, TAGTAGCACGTACAGTCGCTTA yielded a sensor-assay potency score (higher = more potent) of -1.19.
Regarding TTTCCTAGCTTCATCTTCTGTA, the sensor-assay potency score (higher = more potent) was 0.952.
TTCATCTTCTGTATACATTCTG yielded a sensor-assay potency score (higher = more potent) of 0.635.
TATTTTCCTAGCTTCATCTTCT came in with a sensor-assay potency score (higher = more potent) of 1.16.
Take TTTGCTGGTATTCTTCACCCAG: the sensor-assay potency score (higher = more potent) is -0.785.
Still for that read-out and setting: the figure for TCATTAGAAAAGTTTGTGCGGT is -0.214; for TTCTAGTATACATAGTCTTAAG it is -1.46.
Sequence TTGACTTTGTCTTCTGGCCCCT gave a sensor-assay potency score (higher = more potent) of 0.0313.
Still for that read-out and setting: the value for TACTCTGCTACTATTATTCTAG was -0.38; that for TGGAATTGACTTTGTCTTCTGG was -0.0277; that for TAGTCTTAAGAACATACAGTAT was -1.07.
As to TATTCAAGCTTAGAGATGGTTT, the sensor-assay potency score (higher = more potent) was -0.574.
Consider TTCCTAGCTTCATCTTCTGTAT, for which the sensor-assay potency score (higher = more potent) was -0.685.
